Experimental data taken from the supplement of paper PMC11417369.
± gives the standard deviation of the averaged measurements. Whole data set: some 25,000 sequences, median “ln(normalized median fluorescence intensity)” near 7.9, cut for the highest 2% near 11. For the sample, the highest values were picked, then their nearest neighbours and some sequences at random.

These sequences were tested on PfAP2-I AP2 domain 3 (GST-tagged) (assay: gcPBM binding intensity (ln(normalized median fluorescence intensity)); higher = stronger DNA binding).
Procedure, shortened: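 The binding buffer was 1× PBS containing 1% milk, 0.2 mg/ml BSA, 0.5% salmon testes DNA and 0.03% Triton X-100. In it, GST-tagged P. falciparum DNA-binding domains expressed in E. coli were applied for 1 h to an Agilent 4 × 180k array of primer-extended double-stranded 36-bp intergenic genomic probes plus negative controls. Binding intensity, read with Alexa488 anti-GST antibody and a 488 nm scan, is the highest Masliner-normalised natural-log median intensity across replicate spots of either probe orientation.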

Sequence	gcPBM binding intensity (ln)
ATGTCTATAATAAGAACACACATATATTTAATTTAA [CACACA_site7394]	7.64 ± 0.44
AAGATAAAATTATGCACACATACGAATAATTTTAAA [CACACA_site1705]	9.79 ± 0.39
ATTTTATTTTATTAAGTGCAAAAAAAAAAAAAGAAA	10.2 ± 0.32
TATGTGCACCCATGTACATGCGGACATATGTTATAT [TGCATGCA_site383]	11 ± 0.9
TTTTTCCTATTTTTAGTGCACATATAAATAAATAAA [GTGCAC_site9821]	11.6 ± 0.23
TCACTTTTATAATATAATATTCTATATCTTATTTTT [GTGCAC_negctrl_site717]	7.47 ± 0.47
ATATTGAAATTAAAAAAATATATGAACAAATGATGA [CACACA_negctrl_site602]	7.69 ± 0.59
TAGAACAAATAAAACACACACATATAAATATAGATG [CACACA_site7325]	7.65 ± 0.73
TTGTACAAAAATAATGCACACTATATCAAGTTTTTT [CACACA_site5898]	10.9 ± 0.7
TCTTTTTTGAACTAGCGTACATGAAAATATTTATAG [XGTACX_site7359]	7.83 ± 0.28
ATTAAGACACATTGCACACGTGCACCCATAGAAAAA [CACACA_site408]	11.02 ± 0.099
ATAATAAAAAAAAATGCACACATATATATATATATA [CACACA_site8766]	9.59 ± 0.47
AATATGTAAATATGGGTGCTTTAAAATATATTCATT [GTGCAC_site9583]	11.1 ± 0.66
ATAAAATATAAAAACGCACACAATTATAAGGGTGTA [CACACA_site177]	7.95 ± 0.35
TGTATAATATTTGGTGCACACAAATTAACAACTGTT [CACACA_site9245]	11.1 ± 0.54
TTTTTTTTTTTTTTTGCACACTTAAATTTGGTGGGG [CACACA_site2344]	9.89 ± 0.19
TTTTTTTCAATATTTGCACACGATTATAATATTTAA [CACACA_site2237]	9.415 ± 0.035
AATTTAATATAATGCACACATAAAACAAAAACAAAA [CACACA_site529]	10.8 ± 0.72
TGTAAAATATAAAAAGTGCATTTCTTTTAATATGAT	9.96 ± 0.19
TGAACTCAACAAAGGGTGCATAACAAAAATAGACGT	11.4 ± 0.23
AACTCATAGCGGTGTGCACACAAAAAATTAAAAAAA [CACACA_site3033]	9.9 ± 0.2
AAAATTGTGCTTTCACGGACACAAGATCGAAATAGA [XGTACX_site4068]	8.62 ± 0.16
TTCATTAAAGTTATTACACACAGTTCTTCAACCAAA [CACACA_site7613]	7.88 ± 0.46
TATATTCTTTATAGGTGTACTTAATAAATAAAAAAT [XGTACX_site5378]	8.11 ± 0.23

Sequence	gcPBM binding intensity (ln)
TGAAAAATGTAATGCTCACACATATATATATATATA [CACACA_site5213]	9.41 ± 0.24
CTATTTCAATTTAGTGCACACATTTTAATTTATAAG [CACACA_site2040]	11.4 ± 0.49
ATTTTTAATTTTTTCACACATATATTTAAAATAAAA [CACACA_site4799]	7.94 ± 0.49
TATAATATATTCATGTGTACATATATTTCGAACATA [XGTACX_site1754]	8.01 ± 0.2
TCTTATATTATATTGTGTATTAAAATTTAACTTCAA [TGCATGCA_negctrl_site565]	7.83 ± 0.58
AAATCACATAAAACATAATCAAATGAAATATAATCA [CACACA_negctrl_site123]	7.38 ± 0.6
AATATATAAATTAATACATGCACATATAGAAAGGGA [TGCATGCA_site472]	8.7 ± 0.52
CGTTATATCAAAGGAGTGCATTATGAATACGTTTTA [GTGCAC_site9837]	11.4 ± 0.65
TCACCATATAAACGTGCACACTACAAAAATATATAA [CACACA_site5413]	11 ± 0.24
TATAAAATAAATTGTGCACACATATTTATAAATATG [CACACA_site2330]	10.71 ± 0.078
TTTTATAAATACACACGTACGTGTGCATAACGTTTT [XGTACX_site3199]	9.465 ± 0.092
ATACAGTTGCATATGGTGCACGAATAATACACCTAT	11 ± 0.25
AAGACTCTTTGTCCTTGTACATATATTTTTATGTTT [XGTACX_site3711]	7.76 ± 0.59
TTGTATTTCCTTAGGAGTACACATAAATAAGTAAAT [XGTACX_site6677]	8.22 ± 0.092
TTTAATTTTCGGTGTGCACACAACTATGAGTTTTTA [CACACA_site3034]	9.565 ± 0.035
GATAATGAATGATGCACACTAAAAATATTCTACAAC [CACACA_site3622]	8.66 ± 0.16
ACATATAATAAAATAGTGCATTGTTAGTTTTATATA	10.4 ± 0.42
AAAATAAAATAAAAGTGTACGTTTTAAGAACATTGA [XGTACX_site2382]	7.76 ± 0.48
ATGTCAAATTTTTGTGCACACATATATAGTTATTAT [CACACA_site2242]	10.78 ± 0.028
CAATGCAAGGCTTAAAAAAATGGGCATATTATATAT [GTGCAC_negctrl_site304]	7.79 ± 0.83
TTTCTTTATTAAAATATTTTACATATATAATATACG [TGCATGCA_negctrl_site564]	7.92 ± 0.55
TTTTTACTATAAGGGGAAAAAAAAAAAAATAATATA [XGTACX_negctrl_site279]	7.78 ± 0.28
CTAAATTATAGATCAGTGCAATTTAATATGAGTCCA	8.91 ± 0.22
AAATAAATAAATAGAGTGCATATATATATATATTTT	10.01 ± 0.042

Sequence	gcPBM binding intensity (ln)
TCATAAACATTATGCACACAAAAATAAAAAAAAATA [CACACA_site1115]	9.8 ± 0.56
GATACATAGAAACACACACACATACATATATACATA [CACACA_site3438]	8.01 ± 0.4
TATAATATAATATATGCACACAAATATGTATATATG [CACACA_site8664]	8.86 ± 0.085
CGTTGTAGGGAATGTAGTACAGTTATTATTTTATTA [XGTACX_site2429]	7.88 ± 0.24
AAATAAAAATTAAAAAAATAGAAACGAATTGAATGC [TGCATGCA_negctrl_site365]	7.83 ± 0.64
TGTACACCCAGAAATGCACACACATATATATATATA [CACACA_site8716]	9.54 ± 0.18
CCCTGCCTCTCTTTGGTGCGTTGTAACCCTCGAGGA	10.3 ± 0.33
AGCAAAACAAAAAAATTAAAATTAACATATAATCAT [GTGCAC_negctrl_site393]	7.38 ± 0.62
AAATGTTATAACTCTTGAAAAAACAAAATATCATCA [CACACA_negctrl_site1156]	7.57 ± 0.49
AAAATAAAATTAGTTGCATGCAACTTAAACAGAAAT [TGCATGCA_site860]	8.14 ± 0.63
AGAAAGGATATAAGCGTAGCTATATCATAAAAAATG [GTGCAC_negctrl_site332]	7.58 ± 0.74
AATATAATATATTGCACACAAAAAGTGAATTATTCT [CACACA_site1684]	10.2 ± 0.4
AATTTAATATAATGCACACATAAAAAAAAAATCAAA [CACACA_site1]	10.9 ± 0.65
GAACAACAACAAAAAAAAAAAAAAAAAAAAAAAAAA [CACACA_negctrl_site199]	8.12 ± 0.83
TATTTATGCACGCGTGCACACACATATGAAAAAAGG [CACACA_site9090]	11.1 ± 0.59
TATAAACTTAATTTGAGTACTTAATAATAATTTTGT [XGTACX_site3730]	7.38 ± 0.47
TTTATTTGTGCATATACACACTTAAATATGTTTATT [CACACA_site7772]	9.405 ± 0.035
TAAATGAGAAGGACTGCACACTAAAATGGAAGGAGA [CACACA_site8449]	8.23 ± 0.71
ATATTTATTTGTTAGTGTACATACATATATATATAT [XGTACX_site1347]	9.47 ± 0.4
ATAGGCACTTTTTGCACACGTATGAATAACAAAATA [CACACA_site5069]	9.54 ± 0.13
TATATTCAAAATGGTACACACAATATTTAATTGTGC [CACACA_site2631]	7.68 ± 0.34
TTTTTTTCATAATATACACACAAAAAAAAAAAAAAA [CACACA_site3224]	8.12 ± 0.68
TTATATGCATAAAAACGTACAAAAATGTATTCATGT [XGTACX_site2215]	8.06 ± 0.52
TGCTTATATATACGTGCACACATATATATAAGATAT [CACACA_site8516]	10.9 ± 0.11

Sequence	gcPBM binding intensity (ln)
TATTATAATATTTATACACACATAATTTTGATAAAT [CACACA_site583]	7.68 ± 0.4
GAAAGAAGCATAAATGTACACACATATTTATATATT [CACACA_site8368]	7.74 ± 0.4
ATTATTATATATATAACACACATAATTATATACTTA [CACACA_site1563]	7.89 ± 0.38
TTTTACAAAATAAAAATATAGAATACGGTAAATTAT [GTGCAC_negctrl_site40]	7.87 ± 0.73
GCCCCCAAATTATGTGTGCACTTTATATTCCTGAGA [GTGCAC_site9474]	10.4 ± 0.23
TCTAATAAAATAAATACATGCATACATACATACATA [TGCATGCA_site895]	7.76 ± 0.63
TTTATTTAAAATAAGTGTACTAGAAAAATTAAGCAG [XGTACX_site4982]	8.55 ± 0.16
TTTTTGTTATTATGTGTGCACATATATATATATATA	10.3 ± 0.31
ATATGTAGATGATATTATTACTTTTCAAAAATTCAA [CACACA_negctrl_site933]	7.58 ± 0.39
TTGCCCCAGGAGTTCACACACATAATAGATTGTCAC [CACACA_site726]	7.79 ± 0.61
TAATAATATAAATATGCACACAAATTATTACCCAAA [CACACA_site8805]	8.97 ± 0.47
TATATATATTAAAAAGTGCATTATTCATATTATATA [GTGCAC_site9400]	11.1 ± 0.73
ATATATATATATATAGTGCATAATGTTTTAATAGAT	11 ± 0.33
ACTTAATTTTTTTATTGTACATGTAAATGAGGGAAA [XGTACX_site6305]	8.25 ± 0.26
AAAATATATACACAAACATGCATATAATAAATAAAT [TGCATGCA_site711]	7.98 ± 0.83
TAATAAAAAAAGTGCACACACATAATATATATATAT [CACACA_site3340]	9.93 ± 0.37
ATTTTCATGATAAAGGTGCAATTATTTTTATAAGAA	10.9 ± 0.53
GTAGACATTATAATGGTGCAAAAAAATTAACAAAAA [GTGCAC_site9891]	10.9 ± 0.3
ATATTTTATTTAATTACACACAATATTGCAATTTGT [CACACA_site669]	8.35 ± 0.53
TGATATAAAATTAAAGTGCAAAAAAAAAATAAAAAA	10.06 ± 0.078
ATGTTAATTAATGAGGTGCATTGAATATTTCAATAA	10.9 ± 0.73
